GALR2 blocker: antagonists of human galanin receptor 2 (GALR2); O43603; GALR2-expressing cells, antagonist mode; inhibition, % at 4 µM; 140,000 tested, 0.39% active; AID 828;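 note: cells stimulated with galanin 1-16 at roughly its EC80; 0% = agonist challenge control and 100% = basal control without agonist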
Target sequence (O43603 whole entry, looked up): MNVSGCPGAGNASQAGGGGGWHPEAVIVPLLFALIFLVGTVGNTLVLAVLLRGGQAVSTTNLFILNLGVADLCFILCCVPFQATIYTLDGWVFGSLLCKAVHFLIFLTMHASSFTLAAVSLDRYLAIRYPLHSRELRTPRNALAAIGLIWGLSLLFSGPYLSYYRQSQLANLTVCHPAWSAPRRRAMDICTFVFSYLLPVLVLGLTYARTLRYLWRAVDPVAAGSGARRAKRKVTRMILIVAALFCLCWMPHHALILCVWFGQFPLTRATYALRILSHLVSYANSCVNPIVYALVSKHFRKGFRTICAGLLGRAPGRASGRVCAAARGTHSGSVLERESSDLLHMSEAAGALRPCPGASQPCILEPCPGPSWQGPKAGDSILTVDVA
GALR2 ag: activates the human galanin receptor 2; AID 803; activation, % (no concentration beside the values); GALR2-expressing cells, agonist activation read-out; O43603; 140,000 tested, 0.48% active; in the data active = activation above about 5%, passing the limit was not always enough;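 note: 0% = vehicle buffer wells and 100% = reference agonist at full effect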
S1P2 ag: activates the human S1P2 receptor | O95136 | S1P2-expressing cell line, agonist reporter read-out | activation, % at 4.5 µM | 97,000 tested, 0.46% active; in the data active = activation above about 16%;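 note: 0% = vehicle low control and 100% = maximal reference agonist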
Target sequence (O95136 whole entry, looked up): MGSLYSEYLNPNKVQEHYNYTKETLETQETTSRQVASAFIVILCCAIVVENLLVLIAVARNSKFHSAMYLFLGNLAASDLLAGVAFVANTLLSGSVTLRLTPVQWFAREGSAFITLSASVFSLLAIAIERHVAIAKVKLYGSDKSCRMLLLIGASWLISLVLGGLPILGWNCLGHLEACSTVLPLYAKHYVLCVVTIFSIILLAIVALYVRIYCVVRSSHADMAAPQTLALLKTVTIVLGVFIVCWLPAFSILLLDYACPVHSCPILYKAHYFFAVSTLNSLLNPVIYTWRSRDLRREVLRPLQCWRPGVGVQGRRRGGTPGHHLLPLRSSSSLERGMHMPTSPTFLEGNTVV
S1P2 blocker: antagonists of human S1P2 receptor. O95136. cell-based S1P2 antagonist assay, inhibition at 5 uM. inhibition, % at 5 µM. AID 736. 97,000 tested, 0.21% active; in the data active = inhibition above about 45%;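 note: CRE beta-lactamase reporter cells expressing human S1P2 stimulated with S1P; 0% = agonist at EC80 alone and 100% = agonist plus reference antagonist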
LYP act: activators of human LYP (PTPN22) phosphatase; Q9Y2R2; 96,000 tested, 0.11% active; activation, % at 2 µM; AID 697; recombinant LYP, DiFMUP fluorescence; 0 = plate median, 100 = signal doubled;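 active = activation at 2 µM above a set limit, the mean plus 5 SD, cut at about 37% in these data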
PTPN22 inh 2: inhibitors of human LYP (PTPN22) phosphatase; recombinant LYP catalytic domain, DiFMUP fluorescence; inhibition, % at 2 µM; 96,000 tested, 0.21% active; AID 640;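 active = inhibition at 2 µM at or above a set limit, the screen mean plus 3 SD, cut at about 24% in these data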;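 note: 0% = DMSO with enzyme and 100% = enzyme fully blocked by orthovanadate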
GALR2 ag confirm: GALR2 (human) agonism confirmed. shares compounds with GALR2 ag. GALR2-expressing cells, agonist activation. activation, % at 5.6 µM. 460 tested, 10% active. AID 864; in the data active = activation above about 8.4%;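 note: 0% = buffer-only vehicle wells and 100% = full reference agonist response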
BLA act counter: beta-lactamase activation, GALR2 counterscreen. CHO NFAT-bla reporter, beta-lactamase FRET activation. shares compounds with GALR2 ag. AID 865. 460 tested, 10% active. activation, % at 5.6 µM;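 active = activation above the screen-wide mean activation plus 3 SD, cut at about 8% in these data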;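 note: 0% = DMSO with PBS wells and 100% = thapsigargin positive control wells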
GALR2 ant conf: GALR2 (human) antagonism confirmed | shares compounds with GALR2 blocker | inhibition, % at 4 µM | GALR2-expressing cells, antagonist mode, inhibition | 480 tested, 60% active;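 note: cells stimulated with galanin at about its EC80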
BLA inh counter: beta-lactamase inhibition, GALR2 counterscreen | AID 867 | CHO NFAT-BLA reporter, beta-lactamase FRET, thapsigargin-stimulated | 480 tested, 36% active | shares compounds with GALR2 blocker | inhibition, % at 4.2 µM;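 active = inhibition above the mean inhibition across tested compounds plus 3 SD, cut at about 27% in these data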;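 note: 0% = 500 nM thapsigargin stimulated wells and 100% = unstimulated BSA only wells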
* hit, by the source's call; . = no result shown. Rows were chosen to be rich in hits. Some 1.3% of all compounds tested hit in one or more screens of this group. Cut-off read from the data, not from the text of the source, unless noted: active = inhibition above about 27%; inactive = the rest.

SMILES	GALR2 blocker	GALR2 ag	S1P2 ag	S1P2 blocker	LYP act	PTPN22 inh 2	GALR2 ant conf	BLA inh counter	others
CC(=O)Nc1ccc(NC(=O)c2cc(C)nn2-c2ccccc2)cc1	-7.9	-1.2	-2.1	1.9	-6.1	2.0	.	.
CCCCOc1ncnc2c1[nH]c1ccccc12	36.4*	-1.6	-9.8	31.4	14.5	-15.3	45.2*	13.7
O=c1[nH][nH]c(-c2ccccc2)c1C=Nc1ccc(Cl)cc1	29.0*	-2.9	-2.9	17.7	-17.8	21.2	18.9	-0.1
Cc1cc(C(=O)CSc2nc3ccccc3[nH]2)c(C)n1CC1CCCO1 (stereo not given)	43.3*	-2.0	-4.5	65.7*	-1.2	-2.3	34.0*	9.4
COc1ccc(CCn2c(N)c(C#N)c3nc4ccccc4nc32)cc1OC	-7.2	0.7	2.1	1.0	-10.5	14.1	.	.
CCCCNS(=O)(=O)c1ccc(S(=O)(=O)NCc2ccncc2)cc1	27.4*	-1.7	-3.7	19.1	-5.5	4.3	19.7	13.1
Cc1cc(C)c(S(=O)(=O)NCc2ccncc2)c(C)c1	31.3*	0.7	-4.5	47.1*	16.1	-13.1	35.1*	9.1
COc1cccc(C(CC(=O)NCc2ccco2)NS(=O)(=O)c2ccc(C)cc2)c1OC (stereo not given)	9.2	-0.8	.	.	.	.	.	.
O=c1cc(-c2c(F)c(F)c(F)c(F)c2F)oc2ccccc12	7.5	-1.5	0.8	15.5	-4.7	3.2	.	.
Cc1ccccc1OCCn1cc(/C=C(\C#N)C(=O)NCc2ccco2)c2ccccc21	-5.0	1.4	.	.	.	.	.	.
CCCCOC(C)n1cc(F)c(=O)[nH]c1=O (stereo not given)	14.6	-0.4	.	.	.	.	.	.
CC(C)OCCCNC(=S)Nc1ccc(S(N)(=O)=O)cc1	3.8	-1.0	.	.	.	.	.	.
O=C(Nc1cccc(F)c1)c1sc(Cl)nc1-c1ccccc1	27.3*	-1.5	.	.	.	.	13.5	11.1
CN(C)c1ccc(/C=C/c2nc3ccccc3s2)cc1	44.8*	20.0*	0.7	57.7*	3.1	-0.7	31.7*	41.3*	GALR2 ag confirm=5.9;BLA act counter=9.6*
N#Cc1c(N)n(CCCN2CCOCC2)c2nc3ccccc3nc12	1.1	3.9	0.5	12.8	-2.3	1.7	.	.
CCNC(=S)SCCOc1ccc(C)cc1	-3.5	-0.9	.	.	.	.	.	.
O=C(Cn1ncc(Cl)c(Cl)c1=O)NCC1CCCCC1	46.7*	0.6	.	.	.	.	33.4*	18.0
Cc1cc(N2C(=O)C=CC2=O)c([N+](=O)[O-])cc1C	45.0*	-2.0	.	.	.	.	46.2*	71.2*
CCN(CC)c1ccc(/C=C(/C#N)c2nc3ccc(C)cc3[nH]2)c(OC(C)C)c1	33.6*	-4.3	6.6	19.5	-6.5	9.9	29.6*	36.9*
Cc1nc(NC(=O)CC(C)C)sc1-c1csc(Nc2ccc(Cl)cc2Cl)n1	-24.9	-0.7	-3.2	7.4	-17.6	20.9	.	.
Cc1ccc(C)c(N2CCN(c3ccc(N4C(=O)COCC4=O)cc3[N+](=O)[O-])CC2)c1	8.4	-1.3	.	.	.	.	.	.
O=C(NC(Cc1ccccc1)C(=O)Oc1ccc2c(C(F)(F)F)cc(=O)oc2c1)OCc1ccccc1 (stereo not given)	32.5*	-0.3	.	.	.	.	19.8	22.8
O=C(/C=C/c1ccccc1Cl)NC(=S)Nc1ccccc1C(=O)NC1CCCCC1	-1.0	-1.7	-6.8	13.0	-13.2	15.2	.	.
O=c1oc2cc(O)ccc2cc1-c1nc2c(s1)CCc1ccccc1-2	36.6*	13.7*	.	.	.	.	65.9*	70.0*	GALR2 ag confirm=3.8;BLA act counter=0.9
COc1ccc(-c2cn(/N=C/c3ccc(Cl)cc3Cl)c(N)n2)cc1	3.6	-1.1	-8.3	-31.8	-13.1	12.3	.	.
SMILES	GALR2 blocker	GALR2 ag	S1P2 ag	S1P2 blocker	LYP act	PTPN22 inh 2	GALR2 ant conf	BLA inh counter	others
COc1cc(C(=O)ON=C2C=C(C)C(=O)C(C)=C2)cc(OC)c1OC	-10.3	-0.8	.	.	.	.	.	.
O=C(CSc1nnnn1C1CC2CCC1C2)Nc1ccnc2ccccc12 (stereo not given)	45.4*	-0.4	.	.	.	.	63.7*	20.1
CC(C)Nc1ncnc2ccc(Br)cc12	38.2*	-2.1	.	.	.	.	35.9*	20.9
Cc1nn(-c2ccccc2)c2c1C(c1ccc(O)c(O)c1)N1C(=N2)C(Nc2ccccc2)=Nc2ccccc21 (stereo not given)	47.5*	1.7	-12.2	85.1*	-3.7	6.5	37.2*	59.0*
CCOc1ccc(C2=Nn3c(nnc3-c3ccccc3OC)SC2)cc1	33.5*	5.3*	5.3	5.8	-2.4	1.7	31.9*	59.9*
Cc1nn(-c2ccccc2)c(Cl)c1/C=N/Nc1ccc(Cl)c(C(=O)O)c1	11.2	-0.9	.	.	.	.	.	.
Oc1sc(C=Nc2ccccc2)c2ccccc12	39.4*	-2.2	-5.7	32.0	7.1	-5.5	29.8*	28.3*
Cc1[nH]c2ccccc2c1/C=C(\C#N)C(=O)NCc1ccccc1	32.5*	0.1	.	.	.	.	21.8	4.5
CCOC(=O)N1CCN(c2ncnc3c2[nH]c2ccc(F)cc23)CC1	37.9*	-1.5	-7.4	58.5*	1.1	2.3	46.5*	4.3
Cc1cc2nn(-c3cccc4ccccc34)nc2cc1N	15.0	3.3	4.2	10.6	-10.0	4.8	.	.
CSCCC(Nc1ncnc2ccc(Br)cc12)C(=O)O (stereo not given)	4.1	-2.6	-4.9	-12.9	5.1	-7.4	.	.
CCCCCCCCNC(=O)CCNC(=O)c1ccc(C(C)(C)C)cc1	-12.2	-1.9	-2.9	26.0	-6.7	7.0	.	.
O=C(CSc1ccc(Cl)cc1)N1CCOCC1	28.6*	-2.1	-5.4	-5.0	-1.7	0.8	-1.5	-4.0
CCSc1c(C(=O)NC)ccc2c1C(=O)c1ccccc1C2=O	-5.9	0.3	-1.9	-2.0	-5.5	7.5	.	.
COc1ccc(Nc2cnn(-c3nc4ccccc4s3)c(=O)c2Cl)cc1	44.3*	0.2	.	.	.	.	52.2*	58.3*
Cc1ccc(/C=N/Nc2ccnc3cc(Cl)ccc23)c(C)c1	31.8*	13.6*	.	.	.	.	41.8*	42.4*	GALR2 ag confirm=19.4*;BLA act counter=10.0*
CC1CN(C2CCN(S(=O)(=O)Cc3ccccc3)CC2)CC(C)O1 (stereo not given)	-8.6	9.5	-0.6	18.4	1.9	-5.5	.	.	GALR2 ag confirm=-0.7;BLA act counter=-1.8
Cc1cccc(C(=O)N[C@H](C(=O)Nc2nccs2)C(C)C)c1	-4.0	-0.4	.	.	.	.	.	.
CCOC(=O)COc1ccccc1/C=C\[N+](=O)[O-]	29.8*	-3.5	.	.	.	.	43.1*	30.3*
Cc1c(NC(=S)NC(NC(=O)C(C)C)C(Cl)(Cl)Cl)c(=O)n(-c2ccccc2)n1C (stereo not given)	-2.8	-0.2	.	.	.	.	.	.
NCC[C@H](O)C(=O)N[C@@H]1C[C@H](N)[C@@H](O[C@H]2O[C@H](CN)[C@@H](O)[C@H](O)[C@H]2O)[C@H](O)[C@H]1O[C@H]1O[C@H](CO)[C@@H](O)[C@H](N)[C@H]1O	-2.4	-0.6	.	.	.	.	.	.

Bioassay records (PubChem BioAssay)
